# Screening data as filed in PubChem BioAssay.
# This is one part of a sample in which hits are shown more often than they occur.
# Dicer processing – inhibitors of human Dicer processing of pre-microRNA; Q9UPY3; cat-ELCCA pre-miR-21 Dicer processing, chemiluminescence; active compounds read high; z-score at 25 µM; 47,000 tested, 6% active; AID 1347074; in the data active = z-score above about 3, passing the limit was not always enough;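 also: plate controls were vehicle for no effect and no enzyme for full effect; higher signal means more uncleaved substrate so more Dicer inhibition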
# * = called active by the depositor.
SMILES,Dicer processing
Cc1ccc(C(=O)c2cc(Cl)cc(Cl)c2)c(C)c1,-3.2
Cc1c(C#N)c(NC(=O)c2ccc(C(C)(C)C)cc2)n(Cc2cccc(Cl)c2)c1C,-0.12
CS(=O)(=NC(=O)c1ccc(C(F)(F)F)cc1)c1ccccc1 (configuration not stated),19
CSc1ssc(=Nc2cccc(C(F)(F)F)c2)c1-c1ccccc1,0
Cc1ccnc(NC(=O)CSc2nnc3c4ccccc4n(C)c3n2)c1,1.1
O=C(Nc1nc2c(s1)CCc1ccccc1-2)c1cccc(F)c1,-0.17
CCCCCOc1ccc(C2c3c(oc4ccccc4c3=O)C(=O)N2c2nnc(C)s2)cc1 (configuration not stated),-0.69
O=C(NCc1cccs1)c1cc2n(n1)C(C(F)(F)F)CC(c1ccc(F)cc1)N2 (configuration not stated),1.2
CC(C)(C)OC(=O)NC(Cc1ccccc1)C(=O)NCc1ccccc1 (configuration not stated),4.6*
CN(C)c1ccc(NC(=O)c2nc3ncccn3n2)cc1,1.2
NC(=O)C1CCN(C(=O)CN2C(=O)c3cccc4cccc2c34)CC1,-1
Nc1nc(-c2ccncc2)nc2sc3c(c12)CCCCC3,4.1*
O=C(c1ccncc1)N(c1ccc2oc(=O)sc2c1)S(=O)(=O)c1cccc2cccnc12,3.7*
Cc1onc(-c2ccccc2Cl)c1C(=O)ONC1=NCCCC1,-0.21
CC1=C(C(=O)OCCOc2ccccc2)C(c2ccccc2Br)C2=C(CCCC2=O)N1 (configuration not stated),0.27
NC(=S)N/N=C/c1cccc(C(F)(F)F)c1,0.57
COc1ccc2c(c1)CCCN2Cc1c[nH]c2ccccc12,-1.9
NC(=S)N/N=C/c1c(Sc2ccc(Cl)cc2)nc2sccn12,0.34
Cc1onc(-c2ccccc2)c1CNC(=O)NC1CCN(C(=O)OCc2ccccc2)CC1,-4.6
O=C1c2cccc3c(N4CCCC4)ccc(c23)C(=O)N1c1ccccc1,2
COc1ccc(C2Nc3c(C)cccc3-c3cc(C)nn32)cc1OC (configuration not stated),-0.04
CC1=C(C(=O)Nc2ccccn2)C(c2ccc(Br)cc2)n2nnnc2N1 (configuration not stated),2.3
O=C(Nc1ccc(OC(=O)N2CCOCC2)cc1)N1CCOCC1,-0.43
Cc1nnc(SCc2ccccc2Cl)[nH]c1=O,3*
Cc1ccc(Cc2nc3ccccc3[nH]2)cc1,-0.64
SMILES,Dicer processing
Cc1[nH]c2ccccc2c(=O)c1CN1CCOCC1,-0.84
CSc1nc2sc3c(c2c(=O)n1-c1ccccc1)CC(C)(C)OC3,1.5
Fc1ccc(Cc2cn3cc(-c4ccccc4)nc3s2)cc1,0.05
Cc1ccccc1-n1c(=S)[nH]c2sc(-c3ccccc3)cc2c1=O,2.5
O=C(Nc1cccnc1)c1cc2n(n1)C(C(F)(F)F)CC(c1ccco1)N2 (configuration not stated),0
O=C1SCCC1NS(=O)(=O)c1ccc(F)cc1Cl (configuration not stated),-1.1
Cc1ccc(C(C)NC(=O)C(=O)Nc2cccc(C(F)(F)F)c2)c(C)c1 (configuration not stated),-2
Cc1cc(O)cc(C)c1NS(=O)(=O)c1ccccc1,3.5*
C=C(C)CSc1nnc2c3sc4nc(N5CCOCC5)c5c(c4c3ncn12)CC(C)(C)OC5,3.2*
O=C(CSc1nc2ccccc2[nH]1)N1CCc2ccccc21,3.1*
CC(C)(C)OC(=O)N[C@@H](CCC(=O)OCc1ccccc1)C(N)=O,0.06
O=C(NCc1c(Cl)cccc1Sc1ccc(Cl)cc1)Nc1ccccc1,1.1
C=CCN(c1ccccc1C1=N/C(=C\c2ccc(Cl)cc2)C(=O)O1)S(=O)(=O)c1ccc(C)cc1,-0.31
CCNc1nc(-c2ccccc2)cs1,3.3*
COc1ccc(/C=C/c2sc3ccc(O)cc3[n+]2C)cc1,-0.77
CCOc1cc(C2C3=C(CC(C)(C)CC3=O)NC3=C2C(=O)CC(C)(C)C3)cc(Br)c1O,0.17
Cn1c(=O)c2c(ncn2CC(=O)NCc2ccccn2)n(C)c1=O,1
C=CCN(C#N)c1nc(NC(C)C)nc(NC(C)C)n1,6.5*
O=C1CCS(=O)(=O)c2ccc(Cl)cc21,0.59
CCN(CC)C(=O)Oc1ccc2c(C(F)(F)F)cc(=O)oc2c1,5.3
CC(=O)/C(C=Nc1ccc(Cl)c(Cl)c1)=C(\C)O,-0.16
C#CCOC(=O)Nc1cnc(OCC)c(C(F)(F)F)c1,-0.38
Cn1c(=O)c2c(nc(NCCCn3ccnc3)n2Cc2cccc3ccccc23)n(C)c1=O,-0.49
O=C(Nc1ccccc1)n1nnc(C2CN(Cc3ccccc3)CN(Cc3ccccc3)C2)n1,-1.1
Cc1c(C)c(C)c(CSC(N)=Nc2ccc(F)cc2)c(C)c1C,3.3*
SMILES,Dicer processing
O=S(=O)(Nc1ccc2c(c1)OCCO2)c1ccc(-c2ccccn2)s1,-0.04
Brc1ccc(OCc2nc(-c3ccncc3)no2)cc1,-0.18
CCc1ccc2[nH]c(C(=O)Nc3ccc(Br)c(C)n3)cc2c1,44*
CN1CCN(CC(=O)N2CCc3ccccc32)CC1,1.6
O=C(CSc1n[nH]c(-c2ccccc2Cl)n1)c1ccc(O)c(O)c1,4.9*
O=c1[nH]nc(Sc2ccc(C(F)(F)F)cn2)n1C1CCCCC1,0.29
C(=N\Nc1ncnc2c1cnn2-c1ccccc1)/c1ccco1,0.68
CCOc1ccc(OCC)c2sc(C)nc12,3.2*
